Data as given in publication PMC5540273 (PLoS ONE, 2017).

Test system: PRP4
Details: concentration: 1 μM, replicates: in singlicate; n = 1
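Also: KINOMEscan kinase panel screen.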

SMILES | %Inh [%]
COc1ccc(Nc2ncc(C#N)c(Nc3ccccc3C(N)=O)n2)cc1N1CCN(C)CC1.Cl [GSK1558669] | 79
O=C(Nc1cccc(-c2nn3ncccc3c2-c2ccnc(Nc3cccc(C(F)(F)F)c3)n2)c1)c1c(F)cccc1F [GSK299495] | 71
Cc1cccc(-c2nc(Nc3ccc4ncsc4c3)c3ccccc3n2)n1 [GW867588] | 0
Cl.Nc1ncnc2occ(-c3ccc(NC(=O)Nc4cc(C(F)(F)F)ccc4F)cc3)c12 [SB-707548] | 8
C[C@@H](Oc1cc(-n2cnc3ccc(NC(=O)NC(C)(C)C)cc32)sc1C(N)=O)c1ccccc1Cl [GSK346294] | 43
c1ccc(-c2cc(-c3c[nH]nc3-c3ccccn3)ccn2)cc1 [GW576604] | 22
Cc1nnc(-c2ccc3occ(-c4ccc(C(C)O)cc4)c3c2)o1 (centres unmarked) | 0
CC(C)Oc1ccc2c(-c3ccnc(Nc4ccc(N5CCN(C)CC5)cc4)n3)cnn2n1 [GW696155] | 95
NS(=O)(=O)c1cccc(-c2ccc3ncc(N4CCOCC4)nc3c2)c1 [GSK1535721] | 2
Fc1ccc(-c2ncn(CCCN3CCOCC3)c2-c2ccccn2)cc1 [SB-211742] | 44
CN(C1=C(c2ccccc2)C(=O)NC1=O)c1ccccc1 [SB-334860] | 0
CCc1nc(-c2cccc(C)c2)c(-c2ccnc(NCc3ccccc3)c2)s1 | 6
O=C(NCCNc1ccnc(Nc2ccc(F)cc2)n1)Nc1ccccc1F [GSK1379880] | 21
O=c1cc(N2CCOCC2)nc2n(Cc3cccc(F)c3)ccn12 [GSK2297430] | 0
CC(C)(C)n1cnc2c(N)ncnc21 [SKF-97359] | 17
O=c1cc(N2CCOCC2)nc2n(Cc3cccc(C(F)(F)F)c3)ccn12 [GSK2297543] | 22
Cc1cccc(Cn2ccn3c(=O)cc(N4CCOCC4)nc23)c1 [GSK2297542] | 1
O=C(NCCNc1ccnc(Nc2ccc(F)cc2)n1)c1cc2ccccc2s1 [GSK1379874] | 49

SMILES | %Inh [%]
Cn1ccc2ncnc(Oc3ccc(NC(=O)Nc4ccncc4)c(Cl)c3)c21 | 14
COc1ccc(COc2cc(-n3cnc4ccccc43)sc2C(N)=O)cc1 [GSK1024304] | 11
Cc1ccc(C(=O)NCC(N)=O)cc1-n1c(C)cc(OCc2ccc(F)cc2F)c(Br)c1=O | 0
Cc1ccc(NC(=O)c2ccnc(N3CCN(C)CC3)c2)cc1-c1ccc(C(=O)NCC2CC2)cc1 [GW775604] | 0
Fc1ccc(-c2nn3c(OCC(F)(F)F)cccc3c2-c2ccncc2)cc1 [GW514784] | 34
Fc1ccc(-c2ncn(CCCN3CCOCC3)c2-c2cccnc2)cc1 [SB-211743] | 0
O=C(NOCC1CC1)c1ccc(F)c(F)c1Nc1ccc(I)cc1Cl | 0
O=C(Nc1n[nH]c2cc(-c3cccc(F)c3)ccc12)C1CC1 [SB-735464] | 7
COc1ccc(Nc2nccc(N3CCC(NC(=O)Nc4cccc(C(C)=O)c4)C3)n2)cc1 (centres unmarked) [GSK1379731] | 0
N#Cc1ccc(-c2cc(-c3c[nH]nc3-c3ccccn3)ccn2)cc1 [GW693028] | 41
COC(=O)Nc1nc2cc(Oc3ccc(NC(=O)Nc4cc(F)ccc4F)cc3)ccc2[nH]1.Cl [GW701424] | 62
O=c1cc(N2CCOCC2)nc2n(Cc3cccc4ccccc34)ccn12 [GSK2333389] | 2
c1ccc(-c2n[nH]cc2-c2ccnc3ccccc23)nc1 [GW271431] | 5
Nc1nccc(-c2c(-c3ccc(F)cc3)ncn2C2CCN(CC(F)(F)F)CC2)n1 [SB-236560] | 7
NCC(NC(=O)c1cc(-c2cn[nH]c2)c(-c2ccnc3[nH]ccc23)s1)c1ccccc1.O=C(O)C(F)(F)F.O=C(O)C(F)(F)F (centres unmarked) [GSK1325775] | 72
Cc1c2ccc(N(C)c3ccnc(Nc4cccc(S(N)(=O)=O)c4)n3)cc2nn1Cc1ccccc1.Cl.Cl [GW787226] | 0
COc1ccc(S(=O)(=O)NC2CCN(c3cc(C)nc(Nc4cccc(C#N)c4)n3)CC2)cc1.O=C(O)C(F)(F)F [GSK1653539] | 3
